Measured values from the supplement of paper PMC8728848.
Shown is part of a subset that was picked to be rich in the strongest signals.

Legend:
Experiment in all cases: glycan array binding signal (z-score within array); higher = stronger binding
Conditions in all cases: glycan notation: IUPAC condensed, linker removed
[1] = target: Fuc(a1-2)Gal(b1-3)GalNAc(b1-3)Gal(a1-4)Gal(b1-4)Glc
Summary of the method: (§1)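 The Consortium for Functional Glycomics database supplied 3228 glycan arrays, of which those lacking an available protein sequence were dropped. The binding signal, a within-array Z-score, was averaged across arrays of the same protein sequence and across linkers. Negative scores can be read as non-binding.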

[2] = target: Fuc(a1-2)Gal(b1-3)[Fuc(a1-4)]GlcNAc(b1-3)[Gal(b1-4)GlcNAc(b1-6)]Gal(b1-4)Glc
Summary of the method: as §1

[3] = target: Fuc(a1-2)Gal(b1-4)[Fuc(a1-3)]GlcNAc(b1-3)GalNAc
Summary of the method: as §1

[4] = target: Fuc(a1-2)[GalNAc(a1-3)]Gal(b1-4)GlcNAc(b1-2)Man(a1-3)[Fuc(a1-2)[GalNAc(a1-3)]Gal(b1-4)GlcNAc(b1-2)Man(a1-6)]Man(b1-4)GlcNAc(b1-4)GlcNAc
Summary of the method: as §1

[5] = target: Fuc(a1-2)[GalNAc(b1-3)]Gal
Summary of the method: as §1

[6] = target: Fuc(a1-3)[Gal(b1-4)]GlcNAc(b1-2)Man(a1-3)[Fuc(a1-3)[Gal(b1-4)]GlcNAc(b1-2)Man(a1-6)]Man(b1-4)GlcNAc(b1-4)GlcNAc
Summary of the method: as §1

[7] = target: Fuc(a1-3)[Gal(b1-4)]GlcNAc(b1-3)GalNAc
Summary of the method: as §1

[8] = target: Gal(a1-3)Gal(b1-3)GlcNAc(b1-2)Man(a1-3)[Gal(a1-3)Gal(b1-3)GlcNAc(b1-2)Man(a1-6)]Man(b1-4)GlcNAc(b1-4)GlcNAc
Summary of the method: as §1

[9] = target: Gal(a1-3)Gal(b1-3)[Fuc(a1-4)]GlcNAc(b1-2)Man(a1-3)[Gal(a1-3)Gal(b1-3)[Fuc(a1-4)]GlcNAc(b1-2)Man(a1-6)]Man(b1-4)GlcNAc(b1-4)GlcNAc
Summary of the method: as §1

Gal(a1-4)Gal(b1-4)GlcNAc = target: Gal(a1-4)Gal(b1-4)GlcNAc
Summary of the method: as §1

[10] = target: Gal(a1-4)Gal(b1-4)GlcNAc(b1-2)Man(a1-3)[Gal(a1-4)Gal(b1-4)GlcNAc(b1-2)Man(a1-6)]Man(b1-4)GlcNAc(b1-4)GlcNAc
Summary of the method: as §1

[11] = target: Gal(a1-4)Gal(b1-4)GlcNAc(b1-3)Gal(b1-4)Glc
Summary of the method: as §1

Gal(b1-3)Gal(b1-4)GlcNAc = target: Gal(b1-3)Gal(b1-4)GlcNAc
Summary of the method: as §1

[12] = target: Gal(b1-3)GlcNAc(b1-3)Gal(b1-3)GlcNAc
Summary of the method: as §1

[13] = target: Gal(b1-3)GlcNAc(b1-3)Gal(b1-4)GlcNAc
Summary of the method: as §1

[14] = target: Gal(b1-3)[Neu5Ac(a2-6)]GalNAc
Summary of the method: as §1

[15] = target: Gal(b1-4)GlcNAc(b1-2)Man(a1-3)[Man(a1-6)]Man(b1-4)GlcNAc(b1-4)GlcNAc
Summary of the method: as §1

[16] = target: Gal(b1-4)GlcNAc(b1-3)[Gal(b1-4)GlcNAc(b1-6)]GalNAc
Summary of the method: as §1

Gal3S(b1-4)Glc = target: Gal3S(b1-4)Glc
Summary of the method: as §1

[17] = target: GalNAc(b1-3)Gal(a1-4)Gal(b1-4)GlcNAc(b1-3)Gal(b1-4)Glc
Summary of the method: as §1

[18] = target: GalNAc(b1-3)Gal(a1-6)Gal(b1-4)Glc
Summary of the method: as §1

GlcA(b1-3)GlcNAc = target: GlcA(b1-3)GlcNAc
Summary of the method: as §1

B1: CwpV (Clostridium difficile), B6EFG6 (protein)
chain: MKIPKKIAAMLTVTMIAGSSTAGIASAQTVATNLTGQERYETAVKISQDGWKNADEVVIVNDSSIADALSATPFAKAKNAPILLTSKDKLNDKTKAEIQRLKAKKVYLIGGTSVLSTNIEKEIKDLKISFERISGAERYQTSLELAKKLDAISDVKKIAVVNGEKGLADAVSVGAPAAQNNMPVILADSKNGTAVADKFIKDAGITQSYVVGGESSISEAVKNKLPNSTRLGGTDRNDTNAKVIKEFYKKTDLKNAYVTKDGMNKQDQLIDALAVGVLGAKNQSPVVLVGKNLSASQKSLVNSKSFDKITKVGGNGNETAFNEMKSLQEVKTVEAKTISELKSAIDKATANDVINFKPTSEVKEAFTIQTDKAVTVNLNGTYTKTVTINMPNGDVNNYAKVDDVVIDDVKDGTFVNYGKITNLKVNDKNGAKIENNSKGEIGSLTVASGASQVKVTNGGKITTVTNNSKGTTIDNKGTISSVKGDNSPTISGNSPSSNSSGGSSSSGGSSGGSSGGSSSSKVGQIKFSATDKQIKMASGDKTVDPSDNTYILKLTNGTVKDGDVKANVKVAGLPSGLDYTAVGNRSANTITITVSGTTSQSIQNDLNNVSVLVKAGAVSGTGATDSIANTTFEIKKYVAAPAVGQLTFDATDKQIKMASGDKTVDPSDDTYVLTLTKGTAKDGDIKANVEVTGLPSGLDYTAEGDSSANTITIPVSGTASPAVQTDLDNVSVLVKAGAVSETTATDSAANATFEVKKYVAPAVGQLTFDATDKQIKMASGDKTVDPSDDTYVLTLTKGTAKDGDIKANVEVTGLPSGLDYTAEGDSSANTITITVSGTASQAVQTDLDNVSVLVKAGAVSETTATDSAANATFEVKKYVAPAIGQLTFDATDKQIKMASGDKTVDPSDDTYVLTLTKGTAKDGDIKANVEVTGLPSGLDYTAEGDSSANTITITVSGTASQAVQTDLDNVSVLVKAGAVSETTATDSAANATFEVKKHASDPISTIGKISSGLSSLFNILK
- glycan array binding signal (z-score) [1]: 2.48
- glycan array binding signal (z-score) [2]: 0.041
- glycan array binding signal (z-score) [3]: 0.596
- glycan array binding signal (z-score) [4]: -0.032
- glycan array binding signal (z-score) [5]: -0.249
- glycan array binding signal (z-score) [6]: -0.175
- glycan array binding signal (z-score) [7]: 0.07
- glycan array binding signal (z-score) [8]: 0.365
- glycan array binding signal (z-score) [9]: 0.538
- glycan array binding signal (z-score) (Gal(a1-4)Gal(b1-4)GlcNAc): 2.24
- glycan array binding signal (z-score) [10]: 9.72
- glycan array binding signal (z-score) [11]: 2.79
- glycan array binding signal (z-score) (Gal(b1-3)Gal(b1-4)GlcNAc): -0.025
- glycan array binding signal (z-score) [12]: -0.249
- glycan array binding signal (z-score) [13]: 0.622
- glycan array binding signal (z-score) [14]: -0.248
- glycan array binding signal (z-score) [15]: -0.26
- glycan array binding signal (z-score) [16]: -0.34
- glycan array binding signal (z-score) (Gal3S(b1-4)Glc): -0.29
- glycan array binding signal (z-score) [17]: 6.4
- glycan array binding signal (z-score) [18]: 2.68
- glycan array binding signal (z-score) (GlcA(b1-3)GlcNAc): 8.78
